A selection: hits, their analogues and other compounds. The true share with any hit is near 1.8%.
LYPLA1 inh – LYPLA1 (human) inhibition in PME1 counter-screen; O75608; recombinant LYPLA1, FP-Rh probe fluorescence polarization; inhibition, % at 5.9 µM; 0.16% of 320,000 active; AID 2174;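 active = inhibition above the mean of all tested compounds plus 3 SD, set per campaign, cut at about 14% in these data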;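 note: inhibitors block serine hydrolase probe labeling of LYPLA1 so polarization falls; 0% = enzyme with DMSO and 100% = wells lacking LYPLA1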
Target sequence (O75608 whole entry, looked up): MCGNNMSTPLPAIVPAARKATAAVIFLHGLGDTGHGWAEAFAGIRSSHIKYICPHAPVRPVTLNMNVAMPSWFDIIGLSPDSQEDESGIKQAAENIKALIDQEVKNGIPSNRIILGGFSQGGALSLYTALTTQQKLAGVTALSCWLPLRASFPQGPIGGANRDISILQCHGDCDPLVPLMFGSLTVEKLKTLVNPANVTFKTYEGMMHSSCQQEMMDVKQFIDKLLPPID
PP5 primary – blocks human protein phosphatase 5 activity. P53041. purified PP5c, OMFP substrate fluorescence. inhibition, % at 6.7 µM. 0.18% of 320,000 active. AID 1987;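 active = inhibition above the campaign's mean inhibition across all tested compounds plus 3 SD, cut at about 9.5% in these data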;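 note: 0% = DMSO only and 100% = 100 µM cantharidin control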
PP1 inh – blocks human PP1-alpha phosphatase, a PP5 counter-screen. purified PP1alpha, OMFP fluorescence. inhibition, % at 6.7 µM. 0.9% of 320,000 active. AID 2235;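 active = inhibition above the mean inhibition of all tested compounds plus 3 SD, computed separately for each screening campaign, cut at about 15% in these data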
Fam108B counter – counter-screen for RBBP9 inhibitors: inhibitors of mouse Fam108B. recombinant Fam108B, FP-Rh probe fluorescence polarization. inhibition, % at 9.51 µM. 0.33% of 300,000 active;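 active = inhibition above the screen mean inhibition plus 3 SD, computed separately per campaign, cut at about 18% in these data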;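 note: inhibitors lower polarization as less probe binds the enzyme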
PME-1 primary – blocks human protein phosphatase methylesterase 1; Q9Y570; recombinant PME-1, FP-Rh probe fluorescence polarization; inhibition, % at 5.9 µM; 0.53% of 320,000 active; AID 2130;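 active = inhibition above the campaign mean of all compounds plus 3 SD, cut at about 26% in these data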;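 note: competitive labeling of PME-1 active site by serine hydrolase directed probe; 0% = PME-1 with DMSO and 100% = wells lacking PME-1 enzyme; inhibitors block probe labeling so polarization falls and inhibition rises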
LYPLA2 inh – LYPLA2 (human) inhibition in PME1 counter-screen; O95372; recombinant LYPLA2, FP-Rh probe fluorescence polarization; inhibition, % at 5.9 µM; 0.38% of 320,000 active; AID 2177;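 active = inhibition above the screen-wide mean plus 3 SD, limit set per campaign, cut at about 26% in these data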;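 note: 0% = LYPLA2 with DMSO and 100% = wells lacking LYPLA2 enzyme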
Target sequence (O95372 whole entry, looked up): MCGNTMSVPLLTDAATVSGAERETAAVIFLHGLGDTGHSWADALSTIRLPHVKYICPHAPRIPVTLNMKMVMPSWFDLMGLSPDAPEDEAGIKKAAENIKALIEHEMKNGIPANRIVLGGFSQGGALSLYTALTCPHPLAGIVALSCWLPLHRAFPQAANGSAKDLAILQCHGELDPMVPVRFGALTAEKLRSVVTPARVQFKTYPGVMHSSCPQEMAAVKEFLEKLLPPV
PP1 inh confirm – confirmation of human PP1 phosphatase inhibitors | inhibition, % at 6.7 µM | shares compounds with PP1 inh | purified PP1alpha, OMFP substrate fluorescence | 52% of 1,900 active;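 active = mean PP1 inhibition above a set limit taken from the earlier primary screen, cut at about 15% in these data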
PP5 counter – PP5 phosphatase inhibition, counter-screen for PP1 inhibitors | inhibition, % at 6.7 µM | purified PP5c, OMFP fluorescence | 4% of 1,900 active | shares compounds with PP1 inh;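 active = mean PP5 inhibition over triplicate wells above about 9.5% taken from the earlier PP1 screen, limit read from the data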
* marks the source's active call; other numbers are inactive results; . = not tested or not shown.

SMILES	LYPLA1 inh	PP5 primary	PP1 inh	Fam108B counter	PME-1 primary	LYPLA2 inh	PP1 inh confirm	PP5 counter
O=c1c(-c2c(O)cc(O)c3c(=O)cc(-c4ccc(O)cc4)oc23)c(-c2ccc(O)cc2)oc2cc(O)cc(O)c12	-25	3	32*	8	-8	-22	16*	-2
N#CC1=C2SC=C(c3ccc(Br)cc3)N2CCCC1=O	-7	2	3	-10	-11	-7	.	.
O=C(O)c1ccc(S(=O)(=O)N(CCc2ccccc2)Cc2ccc(Cl)cc2)cc1	-2	7	22*	0	-12	-4	11	-1
N#Cc1ccc(C23CC4(C2)[C@H](CN(P(=O)(c2ccccc2)c2ccccc2)[C@@H]4c2ccccc2)C3c2ccc(Cl)nc2)cc1 (stereo partly specified)	-7	4	18*	-1	-10	-8	6	4
COc1cccc(-c2nc(SC)nc3sc(C(=O)NC(C)(C)C)c(N)c23)c1	-3	1	-2	-6	-2	-3	.	.
Cc1ccccc1OCCC(=O)OCC(=O)NC(=O)c1ccccc1	-7	2	22*	-3	-10	-11	-1	-5
Cc1cc(C)n(-c2nc(NC(C)(C)C)nc(NC(C)(C)C)n2)n1	-1	0	2	-1	4	4	.	.
Cc1ccc(Nc2nc3ccccc3n3cnnc23)cc1Cl	-6	2	0	-7	-1	1	.	.
Clc1ccc(C2=Nn3c(nnc3-c3cc(-c4ccccc4)n[nH]3)SC2)cc1	-14	2	23*	-19	-24	-30	16*	-1
O=C(Nc1nnc(-c2ccc3c(c2)CCCC3)o1)c1ccccc1	2	0	23*	1	-3	5	28*	0
O=[N+]([O-])c1ccccc1OCCN1CCOCC1	3	-2	-4	-1	1	8	.	.
COc1cc(/C=C2\SC(=N)N(c3ccc(F)cc3)C2=O)ccc1O	-5	4	26*	4	-2	0	20*	-1
O=C(CSc1ccc2nnc(-c3ccc(Cl)cc3)n2n1)N1CCCc2ccccc21	0	2	24*	0	4	-2	13	-6
Cc1ccnc(NC(=O)COc2ccc3c(c2)CCC3)c1	-2	2	2	8	-44	-2	.	.
COc1ccc(N2CCN(C(=O)COC(=O)c3ccc(Cl)nc3)CC2)cc1	0	0	0	.	5	10	.	.
O=C(Nc1nnc(C2CC2)s1)c1ccc(Cl)c(S(=O)(=O)N2CCc3ccccc3C2)c1	-10	4	20*	-3	-3	-20	21*	-2
Cc1cc(/C=C\c2ccc3cc(N(C)C)ccc3[n+]2C)c(C)n1-c1ccccc1	-16	6	34*	-63	-74	-47	8	4
CCCCCCCCCCOC(=O)Cn1c(COc2ccccc2)[n+](C)c2ccccc21	1	5	36*	-2	1	12	9	3
CCCOc1ccc(/C(O)=C2/C(=O)C(=O)N(c3ccccn3)C2c2ccc(OC)cc2)cc1C (stereo unspecified)	3	-1	31*	4	1	11	23*	-3
O=C(c1ccc(-n2c(SCc3cccc(F)c3)nc3ccccc3c2=O)cc1)N1CCOCC1	-2	3	-2	3	-5	5	.	.
CCCn1c(N)c(C(=O)CSc2n[nH]c(-c3ccc(C)cc3)n2)c(=O)[nH]c1=O	-3	0	-4	-7	-19	-13	.	.
C/C(=N\NC(=O)COc1ccc(C)cc1C(C)C)c1ccc(-n2ccnc2)cc1	1	0	18*	-1	-6	12	17*	0
COc1ccc(N2CC(C(=O)Nc3ccccc3C(=O)NC3CC3)CC2=O)cc1 (stereo unspecified)	4	1	3	-3	3	11	.	.
CC1=NN(c2nc(-c3ccccc3)cs2)C(=O)C1	-2	1	20*	3	4	7	0	10*
CC12CCC(=O)N1C(C(=O)NNC(=O)c1ccc(Cl)cc1)CS2 (stereo unspecified)	-4	1	1	.	1	-6	.	.
SMILES	LYPLA1 inh	PP5 primary	PP1 inh	Fam108B counter	PME-1 primary	LYPLA2 inh	PP1 inh confirm	PP5 counter
COC(=O)CCC(=O)OC1(C)C(=O)C2=CN(CCc3c[nH]c4ccccc34)C(c3ccc(OC)cc3)=CC2=C(Br)C1=O (stereo unspecified)	-1	3	9	3	2	-6	.	.
O=C(/C=C/c1cn(-c2ccccc2)nc1-c1cccnc1)c1ccco1	-2	0	18*	-6	-4	-5	-3	-1
Clc1ccc(C2=Nn3c(nnc3-c3n[nH]c4c3CCC4)SC2)cc1Cl	-19	2	23*	-44	0	-12	28*	3
COc1cccc(OC)c1C(=O)N1CCN(C(=O)c2ccc(-c3ccccc3)cc2)CC1	-2	4	4	3	11	-4	.	.
O=[N+]([O-])c1cccc(/C=C/c2ccc3cccc(O)c3n2)c1	3	2	25*	2	-1	7	21*	-7
COCCn1c(C)cc(C(=O)COc2ccc(N(C)S(=O)(=O)c3ccc(C)cc3)cc2)c1C	0	0	0	.	12	0	.	.
O=C(Nc1cc(Cl)ccc1-n1cncn1)C1CC1	3	-2	0	5	1	11	.	.
CCCOc1ccc(C(=O)NC(=S)NNC(=O)c2c(-c3ccccc3)noc2C)cc1	-1	3	18*	1	-3	3	1	-1
O=C(NCc1ccc(F)cc1)C1CCCN(C(=O)Nc2ccc(F)cc2)C1 (stereo unspecified)	0	0	-3	6	1	-1	.	.
Cc1ccc(CN2CCN(/N=C/c3cc(Br)ccc3O)CC2)cc1	1	3	35*	2	-2	-1	-4	-7
Oc1cccc2ccc(/C=C/c3ccccc3Cl)nc12	-5	1	19*	2	-2	-4	11	0
Cc1cccc2cc(C#N)c(SCC(=O)Nc3ccccc3N3CCOCC3)nc12	-2	0	-6	-16	-2	-10	.	.
Cc1ccc(-c2ccc(SCC(=O)Nc3ccc4c(c3)OCCO4)nn2)cc1	-7	2	38*	-8	3	-3	-3	-2
COc1ccc(-n2c3c(cc(C(=O)NNc4ccccc4C)c2=O)C(=O)CC(C)(C)C3)cc1	-3	1	18*	-4	0	1	1	-3
COC(=O)CCC(=O)OC1(C)C(=O)C2=CN(c3ccccc3)C(c3ccc(OC)cc3)=CC2=C(Br)C1=O (stereo unspecified)	2	2	22*	1	6	3	12	25*
Clc1ccc(C2[C@H]3CN(Cc4cccnc4)[C@H](c4ccccc4)C34CC2(c2ccccc2)C4)cn1 (stereo partly specified)	0	5	21*	0	-1	-3	17*	1

Screening results from PubChem BioAssay.
